# Test results taken from PubChem BioAssay (NCI).
# Compounds without any hit were thinned out: in the full panel of roughly 79,000, 15% have a hit. A number with no mark means an inactive call. Active and inactive are the calls of the source. No stated cut-off is given here; in the data, active means growth inhibition above about 70%; inactive means the rest.
# Key:
# [1] = NCI Yeast Anticancer Drug Screen. Data for the rad50 strain (AID 155);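 further: 0% = growth of vehicle-only cultures of the same strain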; settings: S. cerevisiae rad50 strain growth inhibition, active compounds read high
# How it was run: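 A DNA repair-deficient yeast mutant serves as the test organism; compound-induced growth inhibition is calculated against vehicle-treated cells.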
# [2] = NCI Yeast Anticancer Drug Screen. Data for the mec2-1 strain (AID 157); settings: S. cerevisiae mec2-1 strain, active compounds read high
# How it was run: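 Vehicle-treated cultures served as reference for growth inhibition of compound-exposed mec2-1 yeast.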
# [3] = NCI Yeast Anticancer Drug Screen. Data for the sgs1 mgt1 strain (AID 161);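 further: 0% = growth of cultures given vehicle only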; settings: S. cerevisiae sgs1 mgt1 strain, active compounds read high
# How it was run: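 Inhibition of yeast growth, normalised to vehicle-treated controls, is reported for a strain bearing genetic alterations in DNA damage repair.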
# [4] = NCI Yeast Anticancer Drug Screen. Data for the cln2 rad14 strain (AID 165);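 further: 0% = growth equal to vehicle treated cultures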; settings: S. cerevisiae cln2 rad14 strain, active compounds read high
# How it was run: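 Each compound was tested on cln2 rad14 yeast. Inhibition of growth was calculated against vehicle-exposed controls.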
# [5] = NCI Yeast Anticancer Drug Screen. Data for the bub3 strain (AID 167); settings: S. cerevisiae bub3 mutant strain, active compounds read high
# How it was run: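 Inhibition values come from growth of compound-treated mutant yeast normalised to vehicle-treated controls.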
# [6] = NCI Yeast Anticancer Drug Screen. Data for the mlh1 rad18 strain (AID 175); settings: S. cerevisiae mlh1 rad18 strain growth inhibition, active compounds read high
# How it was run: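 Vehicle-treated cultures served as the reference for growth inhibition in a yeast strain carrying DNA damage repair alterations exposed to each compound.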
# [7] = at 5.0 µM (retest, dose inferred, filed as 0.5)
# [8] = at 50.0 µM (retest, dose inferred, filed as 5.0)
Structure (SMILES),"growth inhibition [1, 7]","growth inhibition [1, 8]",growth inhibition ([1]; at 50.0 µM),"growth inhibition [2, 7]","growth inhibition [2, 8]",growth inhibition ([2]; at 50.0 µM),"growth inhibition [3, 7]","growth inhibition [3, 8]",growth inhibition ([3]; at 50.0 µM),"growth inhibition [4, 7]","growth inhibition [4, 8]",growth inhibition ([4]; at 50.0 µM),"growth inhibition [5, 7]","growth inhibition [5, 8]",growth inhibition ([5]; at 50.0 µM),"growth inhibition [6, 7]","growth inhibition [6, 8]",growth inhibition ([6]; at 50.0 µM)
O=C1NC(=S)S/C1=C/c1ccc(/C=C2/SC(=S)NC2=O)cc1,-16%,-3%,21%,-10%,-14%,22.6%,-6%,-3%,9.45%,-19%,-22%,58.4%,-12%,-12%,7.75%,-15%,-19%,28.4%
C/C(=N\NC(=S)N1CCC(O)CC1)c1ccccn1,14%,93% (active),99% (active),14%,94% (active),99.5% (active),40%,99% (active),99.2% (active),16%,95% (active),98.2% (active),39%,97% (active),98.8% (active),28%,98% (active),98.8% (active)
O=C(O)c1cccc(N=Nc2c(S(=O)(=O)O)ccc3c2C(=O)c2ccccc2C3=O)c1O,17%,38%,30.4%,8%,17%,36.8%,8%,38%,-2.5%,-21%,17%,71.1% (active),-11%,25%,-15.2%,29%,28%,85.6% (active)
COc1ccc(/C=C/c2ccnc3ccccc23)cc1,24%,98% (active),90.3% (active),20%,99% (active),92.2% (active),22%,99% (active),89.7% (active),25%,96% (active),89% (active),48%,99% (active),86.5% (active),29%,98% (active),86% (active)
c1cnc2c(Oc3nc(Oc4cccc5cccnc45)nc(Oc4cccc5cccnc45)n3)cccc2c1,1%,91% (active),94% (active),30%,90% (active),89.9% (active),18%,76% (active),94.1% (active),5%,54%,84.2% (active),-2%,92% (active),94% (active),30%,94% (active),91.2% (active)
CC(O[Si](c1ccccc1)(c1ccccc1)C(C)(C)C)[C@H](NC(=O)OC(C)(C)C)C(=O)O[Si](c1ccccc1)(c1ccccc1)C(C)(C)C (some centres not stated),91% (active),99% (active),89.9% (active),88% (active),99% (active),92.9% (active),96% (active),100% (active),92.8% (active),93% (active),99% (active),91.2% (active),71% (active),84% (active),91.3% (active),93% (active),99% (active),89% (active)
CCCCCC(CN(C)C)C(O)/C=C\c1ccccc1 (configuration not stated),0%,-8%,74.7% (active),-1%,-4%,48.6%,-10%,-22%,72.1% (active),-1%,-6%,4.9%,-2%,-10%,1.6%,8%,-9%,68.5%
CCC=Nc1c(O)cc(-c2ccccc2)n(C)c1=O,36%,71% (active),73.2% (active),35%,75% (active),11.9%,40%,92% (active),70.8% (active),35%,45%,16.3%,35%,93% (active),70% (active),47%,94% (active),60.5%
O=C(CC(O)(CC(=O)OCc1ccccc1)C(=O)OCc1ccccc1)OCc1ccccc1,-3%,-23%,99.2% (active),-2%,-27%,99.5% (active),-4%,-22%,99.1% (active),11%,-10%,98.2% (active),-1%,-34%,99.4% (active),3%,-9%,99% (active)
CC1=NOC(=O)/C1=C/C=C/c1ccccc1,-7%,47%,87.1% (active),3%,79% (active),86.3% (active),9%,89% (active),90.3% (active),22%,28%,40.1%,-23%,66%,60.8%,2%,80% (active),79.2% (active)
CCC(c1ccc(Cl)cc1)C(C#N)c1ccccc1 (configuration not stated),6%,40%,76.7% (active),7%,34%,49.2%,3%,53%,69.4%,2%,3%,-0.6%,1%,3%,40.4%,7%,30%,59%
CC[C@@H](C(=O)[C@@H](C)[C@@H](O)[C@H](C)CCc1ccc(C)c(O)c1C(=O)O)[C@H]1O[C@](CC)([C@H]2CC[C@](O)(CC)[C@H](C)O2)C[C@@H]1C,36%,97% (active),89.7% (active),48%,98% (active),92% (active),38%,98% (active),91% (active),71% (active),99% (active),87.8% (active),65%,98% (active),88.9% (active),35%,98% (active),89.3% (active)
CN(C)/C=C(\C(=O)c1ccccc1)n1nc(-c2ccccc2)cc1-c1ccccc1,15%,45%,72.5% (active),-4%,20%,73.7% (active),11%,48%,83.3% (active),22%,50%,70.2% (active),-3%,38%,74% (active),16%,54%,81.3% (active)
O=C(c1ccc(Br)cc1)C1N=NCC1c1ccccc1 (configuration not stated),1%,36%,-4.75%,9%,52%,64.7%,4%,-14%,64.7%,6%,65%,12.8%,0%,59%,86.3% (active),-4%,64%,80.2% (active)
CCOC(=O)C(C#N)NC(C)=O (configuration not stated),3%,1%,68%,0%,1%,49.3%,0%,1%,75.4% (active),-1%,0%,3.05%,0%,-5%,69%,3%,3%,57.8%
Cc1c(Cl)cc2[nH]c(C(F)(F)F)nc2c1Cl,3%,66%,63%,8%,76% (active),75.2% (active),3%,79% (active),71.2% (active),10%,71% (active),65.1%,2%,56%,41.5%,3%,72% (active),70.5% (active)
COc1ccc(C2c3cn[nH]c3CC3CCCCC32)cc1 (configuration not stated),25%,98% (active),75.8% (active),-8%,99% (active),83.8% (active),9%,98% (active),85.5% (active),31%,99% (active),89.8% (active),-20%,99% (active),88.3% (active),8%,98% (active),90.7% (active)
NC(=O)C1C(=O)c2cccc3c2C1(Br)C(Br)CCC3 (configuration not stated),12%,99% (active),99.2% (active),-5%,100% (active),99.4% (active),26%,100% (active),99.5% (active),2%,98% (active),98.8% (active),7%,99% (active),99.2% (active),12%,99% (active),99.3% (active)
O=[N+]([O-])/C=C\c1csc2ccccc12,94% (active),99% (active),99.2% (active),96% (active),98% (active),99.6% (active),97% (active),99% (active),99.5% (active),81% (active),99% (active),99.3% (active),92% (active),99% (active),99.3% (active),92% (active),99% (active),99.3% (active)
